Where “and” joins values, the source holds several entries; their conditions need not be identical. Equal values may be shown once. Inconclusive results are not listed. Calls of active or inactive are those of the source. Unless noted, calls follow the shape of the dose curve; as a rule, active = well fitted curve in the direction sought with a large enough effect in the repeat runs; inconclusive = weak or mixed curves; inactive = no such curve, though single readings can be large; an effect the other way counts as inactive or inconclusive.
Key:
[1] = qHTS assay for small molecules that induce genotoxicity in human embryonic kidney cells expressing luciferase-tagged ATAD5 (AID 651632); also: nearly all actives have a fitted effect of over 15% in size
Procedure, shortened: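 Reporter cells (HEK293T) express luciferase-tagged ATAD5, a protein that accumulates after DNA damage. Treat 16 hr at 37C/5% CO2, add Amplite, wait 30 min at RT, and read luminescence.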

[2] = qHTS assay for small molecule agonists of the p53 signaling pathway - cell viability (AID 651633; calls by dose curve; also: series mostly up to about 83 µM; nearly all actives have a fitted effect of over 30% in size)
Procedure, shortened: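 p53RE-bla cells, seeded at 4,000 per well and rested 5 h at 37 C/5% CO2, received compounds in DMSO for 16 h at 37 C. CellTiter-Glo was then added, and luminescence was read after 30 min at room temperature to gauge cytotoxicity.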

[3] = qHTS assay for small molecules that induce genotoxicity in human embryonic kidney cells expressing luciferase-tagged ATAD5 - cell viability (AID 651634; calls by dose curve; also: nearly all actives have a fitted effect of over 25% in size)
Procedure, shortened: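 Seeding of 2,000 HEK293T ATAD5-luciferase cells per well preceded pin-tool compound transfer. Plates sat 15.5 hr at 37C under 5% CO2, then fluorescence was read after 30 min with CellTiter-Fluor.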

[4] = qHTS assay for small molecule disruptors of the mitochondrial membrane potential - cell viability (AID 720634; calls by dose curve;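 also: human HepG2 liver cancer cells; series mostly up to about 83 µM; nearly all actives have a fitted effect of over 20% in size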)
Procedure, shortened: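 Measuring cytotoxicity alongside mitochondrial potential, the screen quantified ATP by luminescence in HepG2 cells after 1 hr compound incubation and a 30 min room-temperature CellTiter-Glo step.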

[5] = qHTS assay for small molecule disruptors of the mitochondrial membrane potential (AID 720635)
Procedure, shortened: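 HepG2 cells (2,000/well) attached overnight at 37C, then took compound for 1 hr at 37C, 5% CO2. Mito-MPS dye was added for 30 min; fluorescence was read at 490/535 nm (monomers) and 540/590 nm (aggregates).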

[6] = qHTS assay to test for compound auto fluorescence at 590 nm (red) in HepG2 cells (AID 720674)
Procedure, shortened: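 Rose Bengal sodium served as the red fluorophore standard. HepG2 monolayers (overnight attachment, MEM with 10% FBS) were exposed to test compounds for 1 hr at 37 C and read at Ex 540/Em 590 nm.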

[7] = qHTS assay to test for compound auto fluorescence at 535 nm (green) in HepG2 cells (AID 720675)
[8] = qHTS assay to test for compound auto fluorescence at 590 nm (red) in HEK293 cells (AID 720679)
Procedure, shortened: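 Red autofluorescence, HEK293 cells: 2,000 cells/well; attach 4-5 hr 37C; add 23 nL cpd or DMSO; incubate o/n 37C 5% CO2; read Ex540/Em590; Rose Bengal sodium reference.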

[9] = qHTS assay to test for compound auto fluorescence at 535 nm (green) in HEK293 cells (AID 720680)
[10] = qHTS assay to test for compound auto fluorescence at 460 nm (blue) in HEK293 cell free culture (AID 720681)
Procedure, shortened: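 Test compounds were pinned into cell-free culture medium (DMEM with 10% FBS) and fluorescence was read directly at Ex/Em 405/460 nm. Signals were expressed as fluorescence equivalents of triamterene, with DMSO vehicle as control.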

[11] = qHTS assay to test for compound auto fluorescence at 535 nm (green) in HEK293 cell free culture (AID 720682)
Procedure, shortened: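 Read-out: 485/535 nm fluorescence intensity, calibrated against fluorescein. Medium only (DMEM + 10% FBS, no cells); test compound or DMSO vehicle added by pintool before plate reading.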

[12] = qHTS assay to test for compound auto fluorescence at 590 nm (red) in HepG2 cell free culture (AID 720684)
Procedure, shortened: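 Red fluorescence (540 nm excitation, 590 nm emission) was measured after compound transfer into cell-free MEM supplemented with 10% FBS. Values are equivalencies against Rose Bengal sodium.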

[13] = qHTS assay to test for compound auto fluorescence at 460 nm (blue) in HepG2 cells (AID 720687)
Procedure, shortened: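 Cells (2,000/well in MEM with 10% FBS) attached overnight at 37 C, then were exposed to compound or DMSO for 1 hr at 37 C, 5% CO2. Fluorescence read at Ex/Em 405/460 nm, expressed as triamterene-equivalent signal.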

[14] = target: Glucocorticoid receptor (Homo sapiens) (UniProt P04150); assay: qHTS assay to identify small molecule agonists of the glucocorticoid receptor (GR) signaling pathway (AID 720691; active = well fitted activation curve with a large enough effect in the signal ratio in the repeat runs, not every such curve was filed as active; the % refers to the signal ratio)
Procedure, shortened: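 Reporter read-out: fluorescence intensity following 2 h room-temperature LiveBLAzer B/G FRET substrate loading. Prior step: GR-bla HeLa cells held 4 h, then treated 18 h at 37 C.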

[15] = target: Glucocorticoid receptor (Homo sapiens) (UniProt P04150); assay: qHTS assay to identify small molecule antagonists of the glucocorticoid receptor (GR) signaling pathway (AID 720692; active = well fitted inhibition curve with a large enough effect in the signal ratio in the repeat runs, not every such curve was filed as active; the % refers to the signal ratio)
Procedure, shortened: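 Dexamethasone (5 nM final) stimulated a stably integrated GRE-beta-lactamase reporter in HeLa cells during 18 h co-incubation with compounds; signal was quantified as fluorescence intensity of B/G FRET substrate after 2 h.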

[16] = qHTS assay for small molecule agonists of the p53 signaling pathway (AID 651631; calls by dose curve; also: nearly all actives have a fitted effect of over 15% in size)
Procedure, shortened: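 HCT-116 cells carrying a stable p53 response element–beta-lactamase reporter were plated, rested 5 h at 37 °C, then exposed to compound in DMSO for 16 h at 37 °C; reporter activity was read as FRET substrate fluorescence after 2 h at room temperature.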

[17] = qHTS assay to test for compound auto fluorescence at 460 nm (blue) in HEK293 cells (AID 720678)
Procedure, shortened: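 Intrinsic compound fluorescence is recorded in live HEK293 cultures after overnight incubation at 37C, 5% CO2, using excitation 405 nm and emission 460 nm. Values are referenced to triamterene.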

[18] = qHTS assay to test for compound auto fluorescence at 590 nm (red) in HEK293 cell free culture (AID 720683)
Procedure, shortened: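 Tox21 10K library compounds were pinned into cell-free DMEM with 10% FBS and fluorescence was read at excitation 540 nm. Activity is expressed as Rose Bengal sodium equivalency.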

[19] = qHTS assay to test for compound auto fluorescence at 460 nm (blue) in HepG2 cell free culture (AID 720685)
Procedure, shortened: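 Compound (23 nL) or DMSO pinned into cell-free MEM with 10% FBS; blue fluorescence read at 405/460 nm excitation/emission, expressed as auto-fluorescence equivalency to triamterene.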

[20] = qHTS assay to test for compound auto fluorescence at 535 nm (green) in HepG2 cell free culture (AID 720686)
% is scaled to controls: 0 for no effect and ±100 for the full control effect.

Chain of Glucocorticoid receptor (Homo sapiens) (P04150 whole entry, looked up): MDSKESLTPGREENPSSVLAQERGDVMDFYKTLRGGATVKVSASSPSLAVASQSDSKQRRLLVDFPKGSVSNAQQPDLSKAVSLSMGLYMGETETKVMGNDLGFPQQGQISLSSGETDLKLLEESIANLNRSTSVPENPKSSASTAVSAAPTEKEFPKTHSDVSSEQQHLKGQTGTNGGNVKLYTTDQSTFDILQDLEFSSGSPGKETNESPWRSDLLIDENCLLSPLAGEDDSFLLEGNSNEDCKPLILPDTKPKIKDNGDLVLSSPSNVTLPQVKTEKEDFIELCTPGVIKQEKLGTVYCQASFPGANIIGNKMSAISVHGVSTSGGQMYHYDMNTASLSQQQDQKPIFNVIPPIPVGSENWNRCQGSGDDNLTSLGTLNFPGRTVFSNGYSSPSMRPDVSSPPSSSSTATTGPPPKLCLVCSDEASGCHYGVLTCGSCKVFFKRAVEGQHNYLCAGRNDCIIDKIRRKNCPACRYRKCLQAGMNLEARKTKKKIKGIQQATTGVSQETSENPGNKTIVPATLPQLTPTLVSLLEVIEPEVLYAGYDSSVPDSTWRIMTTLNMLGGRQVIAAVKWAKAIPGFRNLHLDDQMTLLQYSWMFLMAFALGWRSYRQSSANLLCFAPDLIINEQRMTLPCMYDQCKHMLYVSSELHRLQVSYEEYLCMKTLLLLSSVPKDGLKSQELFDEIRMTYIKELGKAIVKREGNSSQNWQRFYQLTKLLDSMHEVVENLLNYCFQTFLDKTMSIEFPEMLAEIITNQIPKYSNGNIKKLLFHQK

Cc1occc1S
inactive: Potency [1] | Potency [2] | Potency [3] | Potency [4] | Potency [5] | outcome [6] | outcome [7] | outcome [8] | outcome [9] | Potency [10] | outcome [11] | outcome [12] | Potency [13] | Potency [14] | Potency [15]

Oc1ccc2c(c1)OCO2
inactive: Potency [16] | Potency [1] | Potency [2] | Potency [5] | outcome [6] | Potency [17] | outcome [9] | Potency [10] | outcome [11] | outcome [18] | outcome [12] | Potency [19] | Potency [14]

CCN(CC)C(C)CN1c2ccccc2Sc2ccccc21 (centres undefined)
inactive: Potency [1] | Potency [2] | Potency [3] | Potency [4] | Potency [5] | fluorescence, relative to Rose Bengal [6] 0.373% [at 18.6 µM] | fluorescence, % of fluorescein control [7] 0.0339% [at 18.6 µM] | fluorescence, % of triamterene [17] -0.0331% [at 18.6 µM] | fluorescence, % of fluorescent control [8] -0.0946% [at 18.6 µM] | fluorescence, % of fluorescein [9] -0.0513% [at 18.6 µM] | fluorescence, % of fluorescent control [10] -0.0592% [at 18.6 µM] | activity change [11] -0.135% [at 18.6 µM] | fluorescence, % of fluorescent control [18] -0.0816% [at 18.6 µM] | fluorescence, % of Rose Bengal [12] -0.332% [at 18.6 µM] | fluorescence, % of fluorescent control [19] 0.0011% [at 18.6 µM] | fluorescence, % of fluorescein control [20] -0.0641% [at 18.6 µM] | fluorescence, % of fluorescent control [13] -0.0255% [at 18.6 µM]

CCOc1ccc(NC(=O)CC(C)=O)cc1
inactive: Potency [1] | Potency [2] | Potency [3] | Potency [4] | Potency [5] | outcome [6] | outcome [7] | Potency [17] | outcome [8] | outcome [9] | Potency [10] | outcome [11] | outcome [18] | outcome [12] | Potency [19] | outcome [20] | Potency [13] | Potency [14] | Potency [15]

CCC(=O)OC(C)(C)C1CC=C(C)CC1 (centres undefined)
inactive: Potency [16] | Potency [1] | Potency [2] | outcome [6] | Potency [17] | outcome [8] | outcome [9] | Potency [10] | outcome [11] | outcome [18] | outcome [12] | Potency [19] | outcome [20] | Potency [13]

NC[C@H]1O[C@H](O[C@H]2[C@H](O)[C@@H](O[C@H]3O[C@H](CO)[C@@H](O)[C@H](N)[C@H]3O)[C@H](N)C[C@@H]2N)[C@H](O)[C@@H](O)[C@@H]1O
inactive: Potency [16] | Potency [1] | Potency [3] | Potency [4] | ratio activity, negative = MMP loss [5] 0.685% [at 8.08 µM] | fluorescence, relative to Rose Bengal [6] -0.029% [at 18.6 µM] and 0.338% [at 3.72 µM] | fluorescence, % of triamterene [17] 0.0195% [at 18.6 µM] and -0.0441% [at 3.72 µM] | fluorescence, % of fluorescent control [8] 0.0121% [at 18.6 µM] and -0.0907% [at 3.72 µM] | fluorescence, % of fluorescein [9] -0.0192% [at 18.6 µM] and 0.0982% [at 3.72 µM] | fluorescence, % of fluorescent control [10] 0.0354% [at 18.6 µM] and -0.129% [at 3.72 µM] | fluorescence, % of Rose Bengal [12] -0.276% [at 18.6 µM] and 0.0159% [at 3.72 µM] | fluorescence, % of fluorescent control [19] -0.077% [at 18.6 µM] and 0.036% [at 3.72 µM] | fluorescence, % of fluorescein control [20] -0.0088% [at 18.6 µM] and 0.0013% [at 3.72 µM] | fluorescence, % of fluorescent control [13] 0.0301% [at 18.6 µM] and -0.0315% [at 3.72 µM] | Potency [15]

COc1ccccc1OC(=O)Oc1ccccc1OC
inactive: Potency [16] | Potency [1] | Potency [2] | Potency [5] | outcome [6] | outcome [7] | Potency [17] | outcome [9] | Potency [10] | outcome [11] | outcome [18] | outcome [12] | Potency [19] | outcome [20] | Potency [13] | Potency [15]

Cc1ccccc1N=Nc1ccc(N=Nc2c(O)ccc3ccccc23)c(C)c1
inactive: Potency [1] | Potency [2] | Potency [3] | Potency [4] | Potency [5] | outcome [6] | outcome [7] | Potency [17] | outcome [9] | Potency [10] | outcome [18] | outcome [12] | Potency [19] | outcome [20] | Potency [13]

— PubChem BioAssay (Tox21)
